Results filed as inconclusive are left out. Active and inactive are the calls of the source. Unless noted, the call rests on the fitted dose curve; in most records, active means well fitted curve in the direction sought with a large enough effect in the repeat runs; inconclusive means weak or mixed curves; inactive means no such curve, though single readings can be large; an effect the other way counts as inactive or inconclusive.
How the values were obtained:
[1] = qHTS assay for small molecules that induce genotoxicity in human embryonic kidney cells expressing luciferase-tagged ATAD5 (AID 651632); further: nearly all actives have a fitted effect of over 15% in size
Method in brief: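 Increased luciferase signal from ATAD5-tagged reporter cells indicates DNA-damage-driven ATAD5 induction. HEK293T cells are treated for 16 hr at 37C before detection with Amplite.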

[2] = qHTS assay for small molecule agonists of the p53 signaling pathway - cell viability (AID 651633; calls by dose curve;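 further: p53RE-bla HCT reporter cells with a stable beta-lactamase p53 reporter; series mostly up to about 83 µM; nearly all actives have a fitted effect of over 30% in size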)
Method in brief: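 p53RE-bla cells, seeded at 4,000 per well and rested 5 h at 37 C/5% CO2, received compounds in DMSO for 16 h at 37 C. CellTiter-Glo was then added, and luminescence was read after 30 min at room temperature to gauge cytotoxicity.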

[3] = qHTS assay for small molecule disruptors of the mitochondrial membrane potential - cell viability (AID 720634; calls by dose curve; further: nearly all actives have a fitted effect of over 20% in size; further: potency means the concentration at half of the fitted maximal effect)
Method in brief: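 After overnight attachment at 37 C, HepG2 cells received compound or DMSO vehicle for 1 hr. Viability is then taken from ATP-driven luminescence following a 30 min room-temperature CellTiter-Glo step.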

[4] = qHTS assay for small molecule disruptors of the mitochondrial membrane potential (AID 720635); further: potency means the concentration at half of the fitted maximal effect
Method in brief: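 HepG2 cells (2,000/well) attached overnight at 37C, then took compound for 1 hr at 37C, 5% CO2. Mito-MPS dye was added for 30 min; fluorescence was read at 490/535 nm (monomers) and 540/590 nm (aggregates).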

[5] = qHTS assay to test for compound auto fluorescence at 535 nm (green) in HepG2 cells (AID 720675)
[6] = qHTS assay to test for compound auto fluorescence at 590 nm (red) in HEK293 cells (AID 720679)
Method in brief: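 Red-channel autofluorescence (Ex/Em 540/590 nm; Rose Bengal sodium reference) was measured after overnight 37C, 5% CO2 exposure of attached HEK293 cells, 2,000 per well in medium with 10% dialyzed FBS.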

[7] = qHTS assay to test for compound auto fluorescence at 535 nm (green) in HEK293 cells (AID 720680)
[8] = qHTS assay to test for compound auto fluorescence at 460 nm (blue) in HEK293 cell free culture (AID 720681)
Method in brief: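 Test compounds were pinned into cell-free culture medium (DMEM with 10% FBS) and fluorescence was read directly at Ex/Em 405/460 nm. Signals were expressed as fluorescence equivalents of triamterene, with DMSO vehicle as control.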

[9] = qHTS assay to test for compound auto fluorescence at 535 nm (green) in HEK293 cell free culture (AID 720682)
Method in brief: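 Green-channel intensity (Ex/Em 485/535 nm) was recorded from compound-treated wells containing only DMEM with 10% FBS. Fluorescein provided the equivalency standard.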

[10] = qHTS assay to test for compound auto fluorescence at 590 nm (red) in HEK293 cell free culture (AID 720683)
Method in brief: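 Tox21 10K library compounds were pinned into cell-free DMEM with 10% FBS and fluorescence was read at excitation 540 nm. Activity is expressed as Rose Bengal sodium equivalency.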

[11] = qHTS assay to test for compound auto fluorescence at 590 nm (red) in HepG2 cell free culture (AID 720684)
Method in brief: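 Red fluorescence (540 nm excitation, 590 nm emission) was measured after compound transfer into cell-free MEM supplemented with 10% FBS. Values are equivalencies against Rose Bengal sodium.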

[12] = qHTS assay to test for compound auto fluorescence at 460 nm (blue) in HepG2 cell free culture (AID 720685)
Method in brief: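 Compound (23 nL) or DMSO pinned into cell-free MEM with 10% FBS; blue fluorescence read at 405/460 nm excitation/emission, expressed as auto-fluorescence equivalency to triamterene.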

[13] = qHTS assay to test for compound auto fluorescence at 535 nm (green) in HepG2 cell free culture (AID 720686)
[14] = qHTS assay to test for compound auto fluorescence at 460 nm (blue) in HepG2 cells (AID 720687)
Method in brief: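 Cells (2,000/well in MEM with 10% FBS) attached overnight at 37 C, then were exposed to compound or DMSO for 1 hr at 37 C, 5% CO2. Fluorescence read at Ex/Em 405/460 nm, expressed as triamterene-equivalent signal.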

[15] = target: Glucocorticoid receptor (Homo sapiens) (UniProt P04150); test: qHTS assay to identify small molecule agonists of the glucocorticoid receptor (GR) signaling pathway (AID 720691; active means well fitted activation curve with a large enough effect in the signal ratio in the repeat runs, not every such curve was filed as active; the % refers to the signal ratio)
Chain of Glucocorticoid receptor (Homo sapiens) (P04150 whole entry, looked up): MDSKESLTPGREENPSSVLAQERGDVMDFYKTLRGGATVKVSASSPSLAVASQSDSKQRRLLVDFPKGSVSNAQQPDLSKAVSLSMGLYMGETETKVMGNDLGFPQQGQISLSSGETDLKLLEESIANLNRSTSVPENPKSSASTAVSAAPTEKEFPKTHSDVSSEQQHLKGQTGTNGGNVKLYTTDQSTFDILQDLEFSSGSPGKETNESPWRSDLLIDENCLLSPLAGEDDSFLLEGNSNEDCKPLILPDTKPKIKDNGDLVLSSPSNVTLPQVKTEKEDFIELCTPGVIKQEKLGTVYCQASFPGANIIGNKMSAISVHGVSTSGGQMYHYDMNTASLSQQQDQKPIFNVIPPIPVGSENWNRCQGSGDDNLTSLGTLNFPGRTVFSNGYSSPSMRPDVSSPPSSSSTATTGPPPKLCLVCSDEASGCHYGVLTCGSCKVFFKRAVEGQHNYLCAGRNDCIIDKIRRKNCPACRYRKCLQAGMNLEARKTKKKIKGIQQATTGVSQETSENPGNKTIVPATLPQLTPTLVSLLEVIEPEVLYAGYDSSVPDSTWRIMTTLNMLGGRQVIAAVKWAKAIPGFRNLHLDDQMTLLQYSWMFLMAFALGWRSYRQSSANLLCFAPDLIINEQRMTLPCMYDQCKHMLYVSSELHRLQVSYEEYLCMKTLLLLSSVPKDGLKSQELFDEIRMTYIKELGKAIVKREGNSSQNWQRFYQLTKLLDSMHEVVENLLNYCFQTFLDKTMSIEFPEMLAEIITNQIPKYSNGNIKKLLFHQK
Method in brief: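 Agonist mode in a HeLa line carrying a GRE-controlled beta-lactamase reporter. Compounds act for 18 h at 37 C before a 2 h room-temperature FRET substrate step and fluorescence reading.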

[16] = target: Glucocorticoid receptor (Homo sapiens) (UniProt P04150); test: qHTS assay to identify small molecule antagonists of the glucocorticoid receptor (GR) signaling pathway (AID 720692; active means well fitted inhibition curve with a large enough effect in the signal ratio in the repeat runs, not every such curve was filed as active; the % refers to the signal ratio)
Method in brief: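 Cells plated, rested 4 h at 37 C/5% CO2; compounds in DMSO pin-transferred; dexamethasone added to 5 nM final; 18 h at 37 C; B/G FRET substrate added, 2 h room temperature; fluorescence measured.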

[17] = qHTS assay for small molecules that induce genotoxicity in human embryonic kidney cells expressing luciferase-tagged ATAD5 - cell viability (AID 651634; calls by dose curve; further: nearly all actives have a fitted effect of over 25% in size; further: potency means the concentration at half of the fitted maximal effect)
Method in brief: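 Cytotoxicity counterscreen in HEK293T cells bearing an ATAD5-luciferase reporter: live-cell protease activity measured by CellTiter-Fluor fluorescence after 15.5 hr compound exposure.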

[18] = qHTS assay to test for compound auto fluorescence at 590 nm (red) in HepG2 cells (AID 720674)
Method in brief: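 Rose Bengal sodium served as the red fluorophore standard. HepG2 monolayers (overnight attachment, MEM with 10% FBS) were exposed to test compounds for 1 hr at 37 C and read at Ex 540/Em 590 nm.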

[19] = qHTS assay to test for compound auto fluorescence at 460 nm (blue) in HEK293 cells (AID 720678)
Method in brief: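 Blue-channel (Ex/Em 405/460 nm) intensity measured in HEK293 cultures after overnight compound exposure at 37C; signal expressed relative to triamterene. Cells plated 2,000 per well in 10% dialyzed FBS medium and allowed 4-5 hr to attach.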
On the % scale 0 is the no-effect control and ±100 the full control effect.

CC(C)CCCC(=O)O
inactive: Potency [1] | Potency [2] | Potency [3] | Potency [4] | outcome [5] | outcome [6] | outcome [7] | Potency [8] | outcome [9] | outcome [10] | outcome [11] | Potency [12] | outcome [13] | Potency [14] | Potency [15] | Potency [16]

CCCCCCOC(=O)CCCCCCCC(=O)OCCCCCC
inactive: Potency [1] | Potency [17] | Potency [3] | Potency [4] | outcome [18] | outcome [5] | Potency [19] | outcome [6] | outcome [7] | Potency [8] | outcome [9] | outcome [10] | outcome [11] | Potency [12] | outcome [13] | Potency [14] | Potency [15] | Potency [16]

Cc1cc(S(=O)(=O)O)ccc1N=Nc1c(O)ccc2ccccc12
inactive: Potency [1] | Potency [2] | Potency [3] | outcome [18] | outcome [5] | outcome [6] | outcome [7] | Potency [8] | outcome [9] | outcome [10] | outcome [11] | Potency [12] | outcome [13] | Potency [14]

COCc1c(C(C)C)nc(C(C)C)c(/C=C/[C@@H](O)C[C@@H](O)CC(=O)O)c1-c1ccc(F)cc1
inactive: Potency [1] | Potency [2] | Potency [17] | outcome [5] | Potency [19] | outcome [6] | outcome [7] | outcome [9] | outcome [10] | outcome [11] | Potency [12] | outcome [13] | Potency [14]

O=C(N/N=C/c1ccc([N+](=O)[O-])o1)c1ccc(O)cc1
inactive: Potency [1] | Potency [2] | fluorescence, relative to Rose Bengal [18] -0.334% [at 18.6 µM] | fluorescence, % of fluorescein control [5] -0.0853% [at 18.6 µM] | fluorescence, % of fluorescent control [6] 0.101% [at 18.6 µM] | fluorescence, % of fluorescein [7] 0.0272% [at 18.6 µM] | fluorescence, % of fluorescent control [8] -0.307% [at 18.6 µM] | activity change [9] 0.0091% [at 18.6 µM] | fluorescence, % of fluorescent control [10] -0.537% [at 18.6 µM] | fluorescence, % of Rose Bengal [11] -0.154% [at 18.6 µM] | fluorescence, % of fluorescent control [12] -0.18% [at 18.6 µM] | fluorescence, % of fluorescein control [13] -0.0078% [at 18.6 µM] | fluorescence, % of fluorescent control [14] -0.0309% [at 18.6 µM] | Potency [15]

COCCOC(=O)C1=C(C)NC(C)=C(C(=O)OC/C=C/c2ccccc2)C1c1cccc([N+](=O)[O-])c1 (centres undefined)
inactive: Potency [1] | outcome [18] | outcome [5] | Potency [19] | outcome [6] | outcome [7] | Potency [8] | outcome [9] | outcome [10] | outcome [11] | Potency [12] | outcome [13] | Potency [14] | Potency [15]
active: Potency [3] 9.44 µM | Potency [4] 10.6 µM

O=C(CCC1CCN(Cc2ccccc2)CC1)c1ccc2c(c1)NCCCC2
inactive: Potency [1] | Potency [2] | Potency [3] | outcome [18] | outcome [5] | Potency [19] | outcome [6] | outcome [7] | Potency [8] | outcome [9] | outcome [11] | Potency [12] | outcome [13] | Potency [14]

CCCCN(CCCC)C(=S)SSC(=S)N(CCCC)CCCC
inactive: Potency [1] | Potency [2] | outcome [18] | outcome [5] | Potency [19] | outcome [6] | outcome [7] | Potency [8] | outcome [9] | outcome [10] | outcome [11] | Potency [12] | outcome [13] | Potency [14]

Fc1ccccc1[C@@H](F)COC1CCC(Nc2ncnc3[nH]ncc23)CC1 (some centres undefined)
inactive: Potency [1] | Potency [2] | Potency [3] | outcome [18] | outcome [5] | Potency [19] | outcome [7] | Potency [8] | outcome [9] | outcome [10] | outcome [11] | Potency [12] | outcome [13] | Potency [14] | Potency [15]

CC1C2CC(CC2C2CCCC(O)C2)C1(C)C (centres undefined)
inactive: Potency [1] | Potency [17] | outcome [18] | outcome [5] | Potency [19] | outcome [6] | outcome [7] | Potency [8] | outcome [9] | outcome [10] | outcome [11] | Potency [12] | outcome [13] | Potency [14]

O=C(CCCN1CCN(c2ccc(F)cc2)CC1)NC1c2ccccc2CSc2ccccc21 (centres undefined)
inactive: Potency [1] | Potency [3] | outcome [18] | outcome [5] | outcome [6] | outcome [7] | Potency [8] | outcome [9] | outcome [10] | outcome [11] | Potency [12] | outcome [13] | Potency [14] | Potency [15] | Potency [16]

COC(=O)[C@@H]1CC2=CC(=O)CC[C@]2(C)[C@@]23O[C@@H]2C[C@@]2(C)[C@@H](CC[C@@]24CCC(=O)O4)[C@H]13
inactive: Potency [1] | Potency [17] | Potency [3] | outcome [18] | outcome [5] | Potency [19] | outcome [6] | outcome [7] | Potency [8] | outcome [9] | outcome [11] | Potency [12] | outcome [13] | Potency [14]

Cc1ccc(Nc2nccc(N(C)c3ccc4c(C)n(C)nc4c3)n2)cc1S(N)(=O)=O
inactive: Potency [1] | outcome [18] | outcome [5] | Potency [19] | outcome [6] | outcome [7] | Potency [8] | outcome [9] | outcome [10] | outcome [11] | Potency [12] | outcome [13] | Potency [14]
active: Potency [17] 26.6 µM | Potency [4] 0.75 µM

OCC1CC=CCC1 (centres undefined)
inactive: Potency [1] | Potency [2] | Potency [3] | Potency [4] | outcome [18] | outcome [5] | Potency [19] | outcome [6] | outcome [7] | outcome [9] | outcome [11] | Potency [12] | outcome [13] | Potency [14] | Potency [15]

O=c1[nH]c2ccc(S(=O)CCN3CCC(Cc4ccc(F)cc4)CC3)cc2o1 (centres undefined)
inactive: Potency [1] | Potency [2] | outcome [18] | outcome [5] | Potency [19] | outcome [6] | outcome [7] | Potency [8] | outcome [9] | outcome [10] | outcome [11] | Potency [12] | outcome [13] | Potency [14] | Potency [15] | Potency [16]

O=C(N[C@@H](c1ccccc1)[C@@H]1CCCCN1)c1cccc(C(F)(F)F)c1Cl
inactive: Potency [1] | Potency [2] | Potency [3] | outcome [18] | outcome [5] | outcome [6] | outcome [7] | Potency [8] | outcome [9] | outcome [10] | outcome [11] | Potency [12] | outcome [13] | Potency [14] | Potency [15]

Oc1ccc(Nc2ccccc2)cc1
active: Potency [4] 54.5 µM
inactive: Potency [1] | Potency [2] | outcome [18] | outcome [5] | outcome [6] | outcome [7] | Potency [8] | outcome [9] | outcome [10] | outcome [11] | Potency [12] | outcome [13] | Potency [14] | Potency [15] | Potency [16]
